Compound activity as filed in PubChem BioAssay.
The entries come from a sample that favours hits as a whole.
VACV mCherry inh = inhibitors of vaccinia virus infection (mCherry reporter signal). 310,000 tested, 0.63% active. Potency, µM (titrated, usually from 36.5 µM), actives largely listed as inhibitors. Vaccinia virus mCherry reporter infection, fluorescence; calls by dose curve; tested in A549 cells; further: nearly all actives have a fitted effect of over 35% in size
Marburg entry inh = Marburg virus entry inhibition. Marburg virus pseudotyped entry inhibition, cell reporter. Potency, µM (highest dose often 37.8 µM), most hits filed as inhibitors. 300,000 tested, 1.8% active. AID 540276; calls by dose curve; tested in HEK293 cells
LASV entry inh = inhibitors of Lassa virus binding or cell entry. Lassa virus pseudotype entry inhibition, cell reporter. Potency, µM (titrated, usually from 37.9 µM), hits mostly inhibitors. 300,000 tested, 1.2% active; calls by dose curve; tested in HEK293 cells; further: nearly all actives have a fitted effect of over 50% in size
Shiga toxin inh = Shiga toxin inhibition | 290,000 tested, 9.2% active | inhibition, % at 38.7 µM | AID 2315 | Vero cells, Shiga toxin protein synthesis inhibition reporter; in the data active means inhibition mostly above about 28%, no sharp cut-off; inactive means mostly below about 43%
CHX counter = affects cycloheximide protein synthesis inhibition readout, counter-screen; 300,000 tested, 12% active; cell reporter, cycloheximide protein synthesis inhibition counterscreen; max response, %; in the data active means max response mostly above about 13%, no sharp cut-off; inactive means mostly below about 14%; further: read at 38.3 µM for the half of the compounds with a filed dose
Vaccinia Venus = vaccinia inhibition (Venus reporter) | Vaccinia virus Venus reporter expression, fluorescence | Potency, µM (titrated, usually from 36.5 µM), most hits filed as inhibitors | 330,000 tested, 0.46% active; calls by dose curve; tested in A549 cells; further: nearly all actives have a fitted effect of over 30% in size
Numbers stand for hits; - = inactive; ? = inconclusive; . = no result shown; [ ] = remark or other dose.

SMILES	VACV mCherry inh	Marburg entry inh	LASV entry inh	Shiga toxin inh	CHX counter	Vaccinia Venus
COc1cccc(NC(=O)Cn2c(=O)n(-c3ccc(Cl)cc3)c(=O)c3oc4ccccc4c32)c1	-	.	-	.	.	-
Brc1ccccc1-c1nnc(SCc2nc3ccccc3s2)o1	-	?	?	100.9	52.9	-
Cc1cccc(NC(=O)C2CCN(S(=O)(=O)c3ccc4c(c3)CCCN4C(=O)C3CCC3)CC2)c1	-	.	?	.	.	-
CC1Cc2cc(/C(O)=C3\C(=O)C(=O)N(CCN(C)C)C3c3ccccc3F)ccc2O1 (stereo unspecified)	.	-	-	77	18	.
COc1cccc(C(=O)O/N=C(\N)c2ccc(C)cc2)c1	-	.	.	83	57	-
Cc1ccc2c(c1)C(c1ccccc1)N(C(=O)c1ccc(OC(C)C)cc1)CC(=O)N2 (stereo unspecified)	-	-	?	.	.	-
COc1ccc(CC(=O)N2CCc3ccccc3C2)cc1	.	.	.	24	22	.
CCn1nc(-c2ccccc2C)nc2c(=O)n(C)c(=O)nc1-2	5.6µM	.	.	.	.	6.3µM
COc1ccccc1NC(=O)NNC(=O)c1ccc2ccccc2c1	-	-	-	-	-	-
Cc1ccc(Cl)c2c(N=Nc3ccccc3)c(O)[nH]c12	.	.	.	65.9	17.6	.
CC1CCc2c(sc3nc(CSc4nnnn4C)[nH]c(=O)c23)C1 (stereo unspecified)	-	-	-	-	18	-
Nn1c(Nc2ccccc2)nc2ccccc21	.	-	-	58.1	35.7	-
CCC12CC1(C(=O)OC)C(=O)N1CCc3c([nH]c4ccccc34)C12 (stereo unspecified)	-	.	.	.	.	-
Cc1ccc(NC(=O)CN(C)Cc2cccs2)cc1Cl	-	-	-	-	16	-
Fc1ccc(Oc2cnns2)cc1	-	-	-	-	-	-
C(=N\NC1=NCCCCC1)/c1c[nH]c2ccccc12	-	-	-	-	21	-
CC(C)CN1C(=O)C(=O)N(CC(=O)NC(C)CCc2ccccc2)C1=O (stereo unspecified)	-	-	?	.	.	-
CCCCn1cc(S(=O)(=O)c2ccc(CC)cc2)c(=O)c2cc(F)c(N3CCOCC3)cc21	-	.	-	.	.	-
COc1ccc(C(=O)Nc2ccnn2C2CCN(CCC(C)c3ccc(C)o3)CC2)cc1 (stereo unspecified)	-	?	-	-	-	-
CCC(C)c1ccc(-c2cc(C(=O)OCC(=O)Nc3cc(C)on3)c3ccccc3n2)cc1 (stereo unspecified)	-	?	1.6µM	-	-	-
CC(C)OCCCNc1ncnc2c1nc1n2CCCC1	-	-	?	-	18	-
CCOc1ccc(/C=N/N2C(C)CCCC2C)cc1 (stereo unspecified)	-	-	-	-	37	-
CN=C1S/C(=C\c2ccc(OCC(=O)OC)c(OC)c2)C(=O)N1C	.	.	.	.	13	.
CCOc1ccc(-c2csc(NC(=O)c3ccco3)n2)cc1	.	.	.	-	39	.
CCOC(=O)c1sc(N(C)C)nc1-c1ccccc1	-	-	-	-	-	-
SMILES	VACV mCherry inh	Marburg entry inh	LASV entry inh	Shiga toxin inh	CHX counter	Vaccinia Venus
COc1ccc(O)c(/C=N/NC(=O)CN2CCS(=O)(=O)CC2)c1	3.2µM	-	-	-	-	-
COc1ccc(-c2cc(C3CCN(c4cc(Cl)nc(N)n4)CC3)[nH]n2)cc1	.	9.2µM	?	-	-	.
C/C(=N\Nc1ccc(Cl)c(C(=O)O)c1)c1cccs1	?	?	-	90	32	-
CC1CCc2nn(CC(=O)N3CCc4ccccc43)cc2C1 (stereo unspecified)	.	.	.	-	-	.
CCC(=O)Nc1ccc(NC(=S)Nc2ccccc2)cc1	-	?	-	-	-	-
CCCCN(CCCC)CC(O)c1cc(Cl)cc2c1-c1ccc(Cl)cc1C2=Cc1ccc(Cl)cc1 (stereo unspecified)	-	.	.	.	.	-
CN(C)C(=O)c1cc(C(=O)c2ccccc2Br)c[nH]1	.	.	.	-	-	.
CCOC(=O)N1CCc2c(sc(NC(=O)C3COc4ccccc4O3)c2C(N)=O)C1 (stereo unspecified)	.	.	.	-	-	.
CC(=O)Nc1ccc(-c2nnc(SCc3ccc(C)cc3)n2C)cc1	.	?	?	-	-	.
CCOc1ccccc1NC(=O)CSc1nnc(-c2cccnc2)o1	-	-	-	.	.	-
CC(C)[C@H](NC(=O)[C@@H]1CSC2c3ccccc3C(=O)N21)C(=O)NC1CCCCC1 (stereo partly specified)	.	.	.	-	-	.
N#C/C(=C\c1cc([N+](=O)[O-])c(N2CCOCC2)cc1N1CCOCC1)c1nc2ccccc2[nH]1	-	?	?	-	-	-
CC1CCN(S(=O)(=O)N2CCC(C(=O)NCc3ccccc3Cl)CC2)CC1	-	.	-	.	.	-
COc1cc(Cl)ccc1OCc1cc(C(=O)N2CCC(N(C)C)C2)no1 (stereo unspecified)	.	.	.	-	-	.
Cc1ccc(CNc2nc3ccccc3n2C)o1	-	-	-	51.5	54.3	-
CCN(CC)S(=O)(=O)c1ccc2c(c1)nc(CCC(=O)Nc1cccc(C(F)(F)F)c1)n2CC	.	11.2µM	?	-	-	?
COc1ccccc1NC(=O)CSc1oc(-c2ccccc2)nc1S(=O)(=O)c1ccc(C)cc1	-	?	?	.	.	-
CSc1ccccc1Nc1ncnc(N)n1	-	?	-	-	-	-
CC(C)(C)C(=O)Nc1cccc(C(=O)c2cccc(NC(=O)C(C)(C)C)c2)c1	-	-	-	-	-	-
Nc1c(C(=O)Nc2ccc(Cl)c(C(=O)O)c2)sc2nc3c(cc12)CCCC3	-	-	?	-	-	-
N/C(=N\OC(=O)c1ccc(Cl)cc1)c1nonc1N	-	-	-	78	44	-
CCOC(=O)c1ccccc1NC(=O)Cn1c(=O)n(-c2ccc(CC)cc2)c(=O)c2c(C)c(C(=O)N(C)C)sc21	-	.	-	.	.	-
COC(=O)Nc1nc2ccc(S(=O)c3ccccc3)cc2[nH]1 (stereo unspecified)	-	.	.	.	.	-
Cc1nnc(NC(=O)c2ccco2)s1	-	-	-	-	-	-
O=c1c2ccccc2n(Cc2c(F)cccc2Cl)c(=O)n1Cc1ccccc1	-	-	-	.	.	-
SMILES	VACV mCherry inh	Marburg entry inh	LASV entry inh	Shiga toxin inh	CHX counter	Vaccinia Venus
O=[N+]([O-])c1ccc(N/N=C\c2ccccc2OCc2ccccc2)cc1	-	?	-	-	-	-
Cc1cc(C)n(C(=O)c2cc(F)c(F)cc2C)n1	.	-	-	70	25	.
CCC1=Nc2ccccc2NC2=C1C(=O)CCC2	.	-	-	77.3	29.8	-
CCCCCn1c(=O)c2ccccc2n2c(CCl)nnc12	-	-	-	-	33	-
C=CCn1c(NCc2ccc(OC)cc2O)nc2ccccc21	.	.	.	22.7	32.7	.
CC(=O)Nc1nc(-c2ccc3c(c2)CCN3S(C)(=O)=O)cs1	-	-	-	67.4	18.3	-
CCCCN(CC)CCNC(=O)c1cc2c(-c3ccc(Cl)cc3)nn(C)c2s1	10µM	3.55µM	?	-	-	?
CCN(CC)c1ccc(/C=N/NC(=O)c2ccc3nc[nH]c3c2)cc1	-	-	-	-	-	-
CCCCOc1ccc(C2=NNC(=O)CC2)cc1	-	-	-	40	-	-
CC(C)C(NC(=O)c1ccoc1)c1nnc2n1CCN(C(=O)/C=C/c1ccc(F)cc1)CC2 (stereo unspecified)	-	.	.	.	.	-
Oc1ccccc1CN1CCCN(Cc2ccccc2O)C1	.	1.5µM	7.3µM	-	-	.
